From PubChem BioAssay
The source made the active and inactive calls.

Experiments:
[1] = biological target: Albumin (Bos taurus) (UniProt P02769); test: bovine serum albumin binders on microarray, profiling panel, artefact control for SMM control protein annotation, biochemical, small-molecule microarray, Alexa647 label, 635/667 nm fluorescence (AID 1118); conditions: BSA-A647 binding, fluorescence 635 nm, higher = more signal;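 further: score merges 667 nm emission intensity and signal-to-noise per printed compound spot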
Chain of Albumin (Bos taurus) (P02769 whole entry, looked up): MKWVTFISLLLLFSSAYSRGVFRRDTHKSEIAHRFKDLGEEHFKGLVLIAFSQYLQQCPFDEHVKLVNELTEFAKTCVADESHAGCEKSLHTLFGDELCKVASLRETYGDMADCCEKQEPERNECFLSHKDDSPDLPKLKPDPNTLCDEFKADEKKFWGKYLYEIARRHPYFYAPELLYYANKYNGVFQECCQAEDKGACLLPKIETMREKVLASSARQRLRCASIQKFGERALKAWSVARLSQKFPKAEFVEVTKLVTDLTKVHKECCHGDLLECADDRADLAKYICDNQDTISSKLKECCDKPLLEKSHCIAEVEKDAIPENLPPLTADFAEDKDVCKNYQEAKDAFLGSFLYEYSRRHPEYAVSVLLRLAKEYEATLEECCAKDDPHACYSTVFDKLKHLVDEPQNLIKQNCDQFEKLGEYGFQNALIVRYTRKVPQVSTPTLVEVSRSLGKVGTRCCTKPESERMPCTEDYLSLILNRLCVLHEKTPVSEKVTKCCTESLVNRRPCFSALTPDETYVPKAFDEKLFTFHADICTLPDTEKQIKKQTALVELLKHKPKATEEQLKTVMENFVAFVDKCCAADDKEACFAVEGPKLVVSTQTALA

[2] = small-molecule microarray binders of probe aXIP, primary screen, biochemical, NeuroSMM set, 635/667 nm fluorescence (AID 1119); conditions: higher = more signal, called active from +8 up or from −8 down;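 further: probe is the protein aXip251-270 applied at 1 µg/mL to compound-printed slides; binding of probe to printed compounds measured as 667 nm fluorescence plus signal to noise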
[3] = small-molecule binders of probe aNOTCH3, primary screen, biochemical, small-molecule microarray, 635/667 nm fluorescence (AID 1120); conditions: higher = more signal;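 further: probe is a biotin-tagged antibody raised against NOTCH3 rather than NOTCH3 protein; score merges spot fluorescence near 667 nm with spot signal to noise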
[4] = small-molecule binders of probe aNOTCH2, primary screen, biochemical, small-molecule microarray, 635/667 nm fluorescence (AID 1121); conditions: higher = more signal;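 further: score merges feature fluorescence read at 667 nm with its signal to noise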
[5] = biological target: Carbonic anhydrase 2 (Homo sapiens) (UniProt P00918); test: CAII small-molecule binders, profiling panel, biochemical, small-molecule microarray, Alexa647-labelled CAII (AID 1122); conditions: CAII-A647 binding fluorescence, higher = more signal
[6] = COS7 lysate on small-molecule microarray, probe aHis, 635 nm (AID 1123); conditions: COS7 cell lysate, fluorescence, higher = more signal;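 further: z-score combines 667nm fluorescence intensity with signal-to-noise per printed compound spot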
[7] = compound binding in COS7 lysate, probe aLAP1, primary screen, cell lysate, small-molecule microarray (AID 1124); conditions: probe aLAP1, fluorescence, higher = more signal;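 further: lysate comes from COS7 cells expressing LAP1 and is applied at 0.3 µg/mL; score merges spot fluorescence near 667 nm with signal-to-noise over triplicate slides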
[8] = tested on: Sam68 (KHDRBS1); test: Sam68 small-molecule binders, primary screen, biochemical, small-molecule microarray, 635 nm fluorescence (AID 1125); conditions: small-molecule microarray binding, higher = more signal;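 further: score merges 667 nm channel intensity with signal to noise over triplicate slides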
[9] = tested on: Chordin-like protein 2 (CHRDL2); test: CHRDL2 small-molecule binders, primary screen, biochemical, small-molecule microarray, 635 nm fluorescence (AID 1126); conditions: small-molecule microarray binding, fluorescence 635 nm; higher = more signal;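 further: printed compound slides probed with Chrdl2 protein at 4 µg/mL for 1 h at 4 C; score merges 667 nm emission intensity with signal to noise over three replicate slides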
[10] = biological target: Concanavalin-A (Canavalia ensiformis) (UniProt P02866); test: ConA small-molecule binders, primary screen, artefact control for SMM control protein annotation, biochemical, small-molecule microarray, Alexa647 label, 635 nm (AID 1127); conditions: ConA-A647 binding fluorescence, higher = more signal;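 further: z combines 667 nm emission intensity with signal-to-noise across three replicate slides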
Chain of Concanavalin-A (Canavalia ensiformis) (P02866 whole entry, looked up): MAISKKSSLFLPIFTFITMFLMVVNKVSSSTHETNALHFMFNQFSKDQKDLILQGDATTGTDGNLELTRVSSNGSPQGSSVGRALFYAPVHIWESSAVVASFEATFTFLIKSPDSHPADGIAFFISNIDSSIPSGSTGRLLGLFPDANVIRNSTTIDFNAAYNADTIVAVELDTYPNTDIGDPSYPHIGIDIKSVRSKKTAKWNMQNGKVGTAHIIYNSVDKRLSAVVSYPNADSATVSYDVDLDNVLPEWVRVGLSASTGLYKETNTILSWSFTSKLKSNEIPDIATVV

| SMILES | composite z-score [1] | composite Z-score [2] | composite z-score [3] | composite z-score [4] | composite z-score [5] | composite z-score [6] | composite z-score [7] | composite z-score [8] | composite z-score [9] | composite z-score [10] |
| --- | --- | --- | --- | --- | --- | --- | --- | --- | --- | --- |
| CC1CC/C=C\[C@H]2OC34C=CCN(C(C)(C)C)C(=O)[C@H]3N(C(CO)C(C)C)C(=O)[C@@H]4C2C(=O)O1 (stereo not given in full) | -0.667 | 0.148 (inactive) | -0.0647 | -0.0974 | 0.867 | 1.37 | 0.876 | 0.117 | -0.165 | -0.268 |
| C=C(COC)/C(=C/C[C@@H](OC(=O)c1ccncc1)c1ccccc1OCCO)c1cc(C(=O)OC)ccc1OC | 0.247 | -0.476 (inactive) | -0.171 | -0.132 | 0.803 | 0.107 | 0.748 | -0.227 | -1.12 | -0.71 |
| CN(C)CCCCCCNC(=O)[C@@H]1C[C@@H]2C(=O)N[C@@H](CCCCN)C(=O)N2[C@@H]1c1ccc(O)cc1 | 0.73 | 3.97 (inactive) | 2.14 | 0.999 | 0.74 | 3.41 | 0.611 | 1.32 | 1.36 | 1.24 |
| [N-]=[N+]=Nc1ccccc1C[C@]1(C(=O)NCc2ccccc2)COC(c2ccc(OCCCO)cc2)=N1 | 0.784 | -0.135 (inactive) | 0.0945 | -0.0859 | 0.383 | 2.52 | 0.171 | 1.3 | -0.362 | 0.995 |
| COc1cc2c(cc1O)C(c1ccc(CN3CCCC3)cc1)N(C)CC2 (stereo not given) | 0.462 | 0.142 (inactive) | -0.173 | -0.127 | 0.359 | -0.138 | 2.24 | -0.645 | -1.26 | 0.113 |
| Cc1ccc(S[C@]2(C(=O)NCc3ccccc3)CC(=O)N(Cc3cc(C(F)(F)F)cc(C(F)(F)F)c3)[C@@H]2c2ccc(CO)cc2I)cc1 | -0.618 | -0.244 (inactive) | -0.338 | -0.161 | 0.699 | 0.67 | 0.0779 | -0.191 | -1.77 | -1.54 |
| CC(=O)N1CC(C(O)C2C=CC3C(=O)NC(=O)C3N2Nc2ccc(Cl)cc2Cl)c2ccccc21 (stereo not given) | 0.892 | 0.0413 (inactive) | -0.0077 | 0.108 | 0.693 | 2.36 | -0.0203 | 0.99 | 0.237 | 0.732 |
| CCCCCCCCCCC(O)C1C=CC2C(=O)N(c3ccccc3)C(=O)C2N1Nc1ccccc1F (stereo not given) | 0.524 | -0.105 (inactive) | -0.0242 | -0.171 | 0.208 | 1.5 | 0.344 | 0.233 | -1.13 | 0.17 |
| C=CCNC(=O)[C@H]1[C@@H]2C(=O)O[C@@H](c3ccccc3)[C@@H](c3ccccc3)N2[C@@H](c2ccc(O)cc2)[C@]12C(=O)N(C(=O)OCCOC)c1ccc(C#CCC(C(=O)OC)C(=O)OC)cc12 | 0.675 | 1.04 (inactive) | 0.0904 | -0.154 | 0.378 | 2.05 | 0.775 | 1.3 | 0.822 | 0.96 |
| O=C1c2ccccc2[C@](Cc2ccccc2I)(C(=O)NC2CC2)[C@H](c2ccc(CO)cc2)N1Cc1ccccc1C(F)(F)F | 0.502 | 0.0029 (inactive) | 0.134 | -0.0986 | 0.66 | 1.88 | 0.43 | 0.456 | -0.941 | 0.847 |
| CC(C)N1CC=CC23O[C@@H]4/C=C\CCCOC(=O)C4[C@H]2C(=O)N(CCCCCCO)[C@@H]3C1=O (stereo not given in full) | -0.616 | 0.379 (inactive) | -0.277 | -0.0895 | 0.938 | 1.28 | 1.14 | 0.223 | -1.26 | -1.02 |
| COC(=O)C1N=C(c2ccc(OCCCO)cc2)N(c2ccccc2)O1 (stereo not given) | 0.878 | 0.608 (inactive) | 0.187 | -0.0073 | 0.403 | 1.1 | 0.382 | 1.14 | 0.236 | 1.11 |
| C[C@@H]1ON(c2ccc(I)cc2)[C@H](c2ccc(OC(=O)OC(C)(C)C)cc2)[C@H]1C(=O)N1C(=O)OC[C@H]1Cc1ccccc1 | 0.578 | 0.0054 (inactive) | -0.0043 | -0.14 | 0.574 | 0.527 | -0.36 | 1.15 | 0.376 | 1.09 |
| O=C(NCC(O)CO)[C@@]1(CCS(=O)(=O)c2ccccc2)COC(c2ccc(OCCCO)cc2)=N1 (stereo not given in full) | 0.927 | 0.538 (inactive) | 0.241 | 0.0342 | 0.863 | 3.35 | -0.0542 | 0.679 | -0.734 | 0.572 |
| C=C(/C(=C/C[C@@H](OC(C)=O)c1ccc(CO)o1)c1cc(C(=O)OC)ccc1OC)C(C)C | 0.461 | -0.0662 (inactive) | 0.232 | -0.124 | 0.662 | 1.31 | 0.0806 | 0.561 | 0.0347 | 0.395 |
| COC(=O)C(CC#Cc1ccc2c(c1)[C@]1(C(=O)N2)[C@H](c2ccc(O)cc2)N2[C@H](c3ccccc3)[C@H](c3ccccc3)OC(=O)[C@H]2[C@@H]1C(=O)N1CCCCCCC1)C(=O)OC | 0.631 | 1.71 (inactive) | 1.29 | -0.0586 | 0.816 | 2.46 | 1.18 | 1.29 | 1.13 | 1.14 |

| SMILES | composite z-score [1] | composite Z-score [2] | composite z-score [3] | composite z-score [4] | composite z-score [5] | composite z-score [6] | composite z-score [7] | composite z-score [8] | composite z-score [9] | composite z-score [10] |
| --- | --- | --- | --- | --- | --- | --- | --- | --- | --- | --- |
| C=C(COC)C(=O)CC[C@H](OC(C)=O)c1ccc(OCCO)cc1 | -0.0592 | -0.308 (inactive) | -0.0362 | -0.0971 | 0.549 | 0.523 | 2.46 | 0.666 | 0.569 | 0.488 |
| Cc1ccc([C@H]2C(C(=O)O)=C[C@@H](C(C)(C)C)N2S(=O)(=O)c2ccc(C)cc2)cc1 | 0.966 | 0.0172 (inactive) | 0.305 | 0.0746 | 0.531 | 1.99 | 0.868 | 1.31 | -0.202 | 1.21 |
| COc1cc2c(cc1O)C(c1cccs1)N(Cc1sc3ccccc3c1Cl)CC2 (stereo not given) | 0.931 | -0.818 (inactive) | 0.173 | 0.0294 | 0.587 | 2.04 | 1.17 | 1.3 | 0.613 | 1.07 |
| CC1CC/C=C\[C@H]2OC34C=CCN(CCN5CCOCC5)C(=O)[C@H]3N(C(C)CO)C(=O)[C@@H]4C2C(=O)O1 (stereo not given in full) | -0.712 | 0.117 (inactive) | -0.129 | -0.0741 | 0.738 | 1.57 | -0.221 | 0.19 | -0.231 | -0.371 |
| Cc1cccc([C@H]2C[C@H]3C(I)=C[C@@H]2C(=O)[C@]32CO2)c1 | -0.883 | 0.694 (inactive) | -0.199 | -0.112 | 0.0705 | -0.55 | 0.466 | -0.5 | 0.645 | -0.478 |
| CC(CO)N1C(=O)[C@@H]2[C@H]3C(=O)OCC=C[C@H]3OC23C=CCN(c2ccc(Cl)cc2)C(=O)[C@@H]13 (stereo not given in full) | -1.68 | -0.243 (inactive) | -0.454 | -0.161 | 0.935 | -0.224 | -0.191 | -0.598 | -2.12 | -2.16 |
| CCOC(=O)C[C@H]1[C@H](OC(=O)c2ccc(-c3ccccc3)cc2)[C@@H](NC(=O)CC(C)C)c2cc(OCCCO)ccc2N1C(=O)c1ccccc1 | 0.506 | -0.221 (inactive) | -0.0057 | -0.124 | 0.108 | 0.806 | -0.2 | 1.03 | 0.0549 | 0.27 |
| COCCOC(=O)N1C(=O)[C@@]2(c3cc(C#CCNC(N)=O)ccc31)[C@H](c1ccc(OCCO)cc1)N1[C@H](c3ccccc3)[C@H](c3ccccc3)OC(=O)[C@H]1[C@@H]2C(=O)NC[C@H](O)c1ccccc1 | 0.633 | -0.524 (inactive) | 0.206 | -0.013 | 0.225 | 0.0755 | 0.442 | 1.29 | 0.84 | 1.14 |
| C=CC[C@H](OC(=O)Nc1ccc(SC)cc1)c1ccc(OCCO)cc1 | -0.0497 | 0.154 (inactive) | -0.0321 | -0.0996 | 0.655 | -0.365 | 0.656 | -1.12 | 0.0241 | -0.32 |
| O=C1O[C@H](c2ccccc2)[C@H](c2ccccc2)N2[C@H]1[C@@H](C(=O)N1CCCCCCC1)[C@]1(C(=O)Nc3ccc(C#CC4(O)CCCCCC4)cc31)[C@H]2c1ccccc1OCCO | 0.573 | 9.08 (active) | 2.18 | 1.13 | 1.02 | 5.1 | 1.42 | 1.34 | 1.73 | 0.952 |
| CC(C)OC(=O)CC(=O)CC(O)c1ccc([N+](=O)[O-])cc1 (stereo not given) | 0.169 | -0.314 (inactive) | -0.0413 | 0.0215 | 0.152 | 0.666 | 0.447 | 0.543 | -1.23 | -0.122 |
| CN1C(=O)C2C=CC(C(O)c3cc(C(F)(F)F)cc(C(F)(F)F)c3)N(Nc3ccccc3)C2C1=O (stereo not given) | 0.969 | 0.309 (inactive) | -0.149 | -0.147 | 0.831 | 2.96 | -0.23 | 0.891 | -0.616 | -0.0932 |
| O=C1C2C=CC(C(O)C=Cc3ccc([N+](=O)[O-])cc3)N(Nc3ccccc3)C2C(=O)N1c1ccccc1 (stereo not given) | 0.859 | 0.075 (inactive) | 0.346 | 0.0167 | 0.713 | 2.05 | 0.276 | 1.24 | -0.0982 | 1.1 |
| O=C1N(CCS(=O)(=O)c2ccccc2)Cc2ccccc2[C@@H]2OC(c3ccc(OCCCO)cc3)=N[C@]12CCS(=O)(=O)c1ccccc1 | 0.0789 | 0.02 (inactive) | 0.128 | 0.123 | 0.628 | 2.98 | 0.638 | 1.31 | 1.15 | 1.11 |
| CN(C)C(=O)[C@]1(CCS(=O)(=O)c2ccccc2)N=C(c2ccc(OCCCO)cc2)O[C@@H]1c1ccccc1 | 0.907 | 0.462 (inactive) | 0.201 | -0.0676 | 0.769 | 2.99 | 0.565 | 1.3 | -0.0707 | 0.937 |
